Test [1] has as its target human Retinoid X Receptor beta (RXRb), RXRB (gene 6257) (UniProt P28702). Kind of test: ATG_RXRb_TRANS: Attagene TRANS-FACTORIAL HepG2 Assay for human Retinoid X Receptor beta (RXRb) (AID 2283013; active = hit-call score of the fitted dose curve at least 0.9, where 1 is the maximum). A digest of the protocol:
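Multiplexed TRANS reporter assay in HepG2; 24 h dosing; reporter mRNA by RT-PCR/CE fluorescence; gain-of-signal relative to DMSO.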

Test [2] concerns the target human Vitamin D Receptor (VDR), VDR (gene 7421) (UniProt P11473). Kind of test: ATG_VDR_TRANS: Attagene TRANS-FACTORIAL HepG2 Assay for human Vitamin D Receptor (VDR) (AID 2283022; active = hit-call score of the fitted dose curve at least 0.9, where 1 is the maximum). A digest of the protocol: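 Multiplexed TRANS reporter in HepG2; 24 h treatment; reporter mRNA by RT-PCR plus capillary electrophoresis; upregulation scored relative to DMSO.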
The target in test [3] is human Thyroid Receptor alpha (THRa1), THRA (gene 7067) (UniProt P10827). Kind of test: ATG_THRa1_TRANS: Attagene TRANS-FACTORIAL HepG2 Assay for human Thyroid Receptor alpha (THRa1) (AID 2283014; active = hit-call score of the fitted dose curve at least 0.9, where 1 is the maximum). A digest of the protocol:
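Measured here is mRNA from a GAL4-UAS reporter in transfected HepG2 cells carrying a Gal4-fused receptor, 24 h post-dose. DMSO served as negative control and baseline.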

Read-out in test [4]: E-selectin (Homo sapiens) (UniProt P16581)
Kind of test: BSK_3C_Eselectin: BioMAP Diversity Plus: 3C Assay for Eselectin Biomarker Activity (AID 2283015).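 Also: cell surface E-selectin protein quantified by ELISA 24 h after dosing.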 The note with it: primary human endothelial cells (HUVEC); actives raise or lower the signal. The gist of the method: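 Endpoint derived by bidirectional fitting against DMSO vehicle; signal is ELISA-detected E-selectin from primary HUVEC at 24 h post-dosing, with parallel SRB staining (0.1% SRB, 560 nm) flagging cytotoxicity.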

Read-out in test [5]: Interleukin-1 alpha (IL1a), IL1A (gene 3552)
Kind of test: BSK_BE3C_IL1a: BioMAP Diversity Plus: BE3C Assay for Interleukin-1 alpha (IL1a) Biomarker Activity (AID 2283016). The settings on record: primary human bronchial epithelial cells; actives raise or lower the signal. The gist of the method: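 Cultures of primary human bronchial epithelial cells receive test chemical. After 24 h, IL-1a is quantified by ELISA, while parallel wells are fixed in TCA and SRB-stained for total protein. Changes in either direction are fitted relative to DMSO.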

Read-out in test [6]: Monocyte Chemoattractant Protein-1 (MCP1), CCL2 (gene 6347)
Kind of test: BSK_3C_MCP1: BioMAP Diversity Plus: 3C Assay for Monocyte Chemoattractant Protein-1 (MCP1) Biomarker Activity (AID 2283017). The note with it: primary human endothelial cells (HUVEC); actives raise or lower the signal. A digest of the protocol: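 Using human vascular primary endothelium, researchers measured MCP-1 by ELISA 24 h after treatment, with DMSO serving as negative control for bidirectional fitting.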

Read-out in test [7]: Monocyte Chemoattractant Protein-1 (MCP1), CCL2 (gene 6347)
Kind of test: BSK_4H_MCP1: BioMAP Diversity Plus: 4H Assay for Monocyte Chemoattractant Protein-1 (MCP1) Biomarker Activity (AID 2283018). The settings on record: primary human endothelial cells (HUVEC); actives raise or lower the signal. The gist of the method: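 Readout: MCP-1 ELISA on compound-treated HUVEC, sampled 24 h post-dosing. Baseline and negative control DMSO; bidirectional fit. Overt toxicity checked alongside by sulforhodamine B protein staining at time of biomarker measurement.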

Read-out in test [8]: Human Leukocyte Antigen - DR isotype (HLADR), HLA-DRA (gene 3122)
Kind of test: BSK_3C_HLADR: BioMAP Diversity Plus: 3C Assay for Human Leukocyte Antigen - DR isotype (HLADR) Biomarker Activity (AID 2283019).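 Also: ELISA of cell-surface HLA-DR on HUVEC 24 h after dosing.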 The note with it: primary human endothelial cells (HUVEC); actives raise or lower the signal. A digest of the protocol:
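Compound added to primary HUVEC cultures, 24 h incubation, then HLA-DR determined by ELISA; endpoint derived by bidirectional fitting relative to DMSO negative control.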

Read-out in test [9]: Interleukin-8 (IL8), CXCL8 (gene 3576)
Kind of test: BSK_3C_IL8: BioMAP Diversity Plus: 3C Assay for Interleukin-8 (IL8) Biomarker Activity (AID 2283020). The note with it: primary human endothelial cells (HUVEC); actives raise or lower the signal. The gist of the method:
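Human vascular endothelial cells (umbilical vein) in the 3C system; IL-8 level detected by ELISA at 24 h post-dose, with DMSO as baseline.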

Test [10] in a line: BSK_3C_SRB: Viability Assessment in the BioMAP Diversity Plus: 3C Assay (AID 2283023).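 Also: fitted both ways against DMSO so a hit may be signal rise or drop.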 The note with it: primary human endothelial cells (HUVEC). A digest of the protocol: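 Overt cytotoxicity is gauged in parallel confluent HUVEC cultures by SRB total-protein staining at the time of biomarker measurement, 24 h after dosing. Gain or loss of signal is fitted versus DMSO.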
Read-out in test [11]: Matrix Metallopeptidase 1 (MMP1), MMP1 (gene 4312)
Kind of test: BSK_BE3C_MMP1: BioMAP Diversity Plus: BE3C Assay for Matrix Metallopeptidase 1 (MMP1) Biomarker Activity (AID 2283024). The settings on record: primary human bronchial epithelial cells; actives raise or lower the signal. A digest of the protocol:
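Dose cells, wait 24 h, run MMP1 ELISA; cells are human bronchial epithelial primaries. Both increases and decreases relative to DMSO counted.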

Read-out in test [12]: Pselectin, SELP (gene 6403)
Kind of test: BSK_4H_Pselectin: BioMAP Diversity Plus: 4H Assay for Pselectin Biomarker Activity (AID 2283026). The settings on record: primary human endothelial cells (HUVEC); actives raise or lower the signal. A digest of the protocol:
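Human vascular endothelium from umbilical vein; P-selectin measured by ELISA at 24 h post-dose, with cytotoxicity checked by sulforhodamine B total-protein staining in parallel cultures (0.1% SRB after 10% TCA fixation, read at 560 nm).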

Test [13] can be described thus: BSK_4H_SRB: Viability Assessment in the BioMAP Diversity Plus: 4H Assay (AID 2283027).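 Also: cells exposed to compound for 24 h before staining.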 The note with it: primary human endothelial cells (HUVEC). A digest of the protocol: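 Human umbilical vein endothelial cells, 24 h after chemical dosing; total protein measured by 0.1% sulforhodamine B staining after 10% TCA fixation, read at 560 nm. Bidirectional fitting against DMSO.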

The nature of test [14]: BSK_BE3C_SRB: Viability Assessment in the BioMAP Diversity Plus: BE3C Assay (AID 2283028). The note with it: primary human bronchial epithelial cells. The gist of the method:
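SRB total-protein staining (0.1%, after TCA fixation) of chemically dosed human bronchial epithelial primary cells at 24 h; DMSO serves as the negative control for bidirectional curve fitting.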

Read-out in test [15]: Thrombomodulin, THBD (gene 7056)
Kind of test: BSK_3C_Thrombomodulin: BioMAP Diversity Plus: 3C Assay for Thrombomodulin Biomarker Activity (AID 2283029). The settings on record: primary human endothelial cells (HUVEC); actives raise or lower the signal. The gist of the method: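 Thrombomodulin ELISA, human primary HUVEC, 24 h post-dose; data fitted in both directions relative to DMSO.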

Read-out in test [16]: Urokinase-type plasminogen activator receptor (uPAR), PLAUR (gene 5329)
Kind of test: BSK_4H_uPAR: BioMAP Diversity Plus: 4H Assay for Urokinase-type plasminogen activator receptor (uPAR) Biomarker Activity (AID 2283030). The settings on record: primary human endothelial cells (HUVEC); actives raise or lower the signal. A digest of the protocol: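 Endpoint derived via bidirectional curve fitting against DMSO baseline; readout was ELISA detection of uPAR on umbilical vein endothelial cells at 24 h post-treatment, with SRB-stained parallel cultures assessing cytotoxicity.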

Read-out in test [17]: Vascular endothelial growth factor receptor 2 (Homo sapiens) (UniProt P35968)
Kind of test: BSK_4H_VEGFRII: BioMAP Diversity Plus: 4H Assay for Vascular endothelial growth factor receptor 2 (VEGFR2) Biomarker Activity (AID 2283031). The settings on record: primary human endothelial cells (HUVEC); actives raise or lower the signal. The gist of the method:
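In this multiplexed HUVEC system, biomarker ELISA was performed after 24 h chemical exposure. Parallel SRB staining (TCA fixation, 560 nm) tracked cytotoxicity; DMSO served as baseline.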

Read-out in test [18]: Monokine induced gamma interferon (MIG), CXCL9 (gene 4283)
Kind of test: BSK_3C_MIG: BioMAP Diversity Plus: 3C Assay for Monokine induced gamma interferon (MIG) Biomarker Activity (AID 2283021). The note with it: primary human endothelial cells (HUVEC); actives raise or lower the signal. A digest of the protocol: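 After 24 h of treatment, human umbilical vein endothelial cultures (3C system) had their MIG biomarker level determined by ELISA, with DMSO serving as negative control.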

Molecules are shown by their SMILES. Inconclusive results are not listed. Calls of active or inactive are those of the source. The calls were made as follows, unless noted: active = hit-call score of the fitted dose curve at least 0.9, where 1 is the maximum; inactive = score below 0.9.

Chain of human Thyroid Receptor alpha (THRa1), THRA (gene 7067) (P10827 whole entry, looked up, the tested form may be a part): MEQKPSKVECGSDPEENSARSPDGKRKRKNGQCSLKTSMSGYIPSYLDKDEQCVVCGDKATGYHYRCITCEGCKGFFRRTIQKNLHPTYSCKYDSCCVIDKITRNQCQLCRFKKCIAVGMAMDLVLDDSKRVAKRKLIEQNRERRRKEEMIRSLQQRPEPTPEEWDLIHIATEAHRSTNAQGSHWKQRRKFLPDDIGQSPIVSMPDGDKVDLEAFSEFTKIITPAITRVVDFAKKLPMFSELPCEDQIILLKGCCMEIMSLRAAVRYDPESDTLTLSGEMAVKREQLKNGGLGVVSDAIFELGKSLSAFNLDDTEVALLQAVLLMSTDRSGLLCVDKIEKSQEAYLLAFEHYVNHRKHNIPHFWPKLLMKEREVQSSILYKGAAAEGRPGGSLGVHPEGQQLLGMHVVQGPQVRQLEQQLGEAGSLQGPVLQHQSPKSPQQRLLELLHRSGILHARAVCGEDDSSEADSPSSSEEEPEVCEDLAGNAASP
Chain of human Vitamin D Receptor (VDR), VDR (gene 7421) (P11473 whole entry, looked up): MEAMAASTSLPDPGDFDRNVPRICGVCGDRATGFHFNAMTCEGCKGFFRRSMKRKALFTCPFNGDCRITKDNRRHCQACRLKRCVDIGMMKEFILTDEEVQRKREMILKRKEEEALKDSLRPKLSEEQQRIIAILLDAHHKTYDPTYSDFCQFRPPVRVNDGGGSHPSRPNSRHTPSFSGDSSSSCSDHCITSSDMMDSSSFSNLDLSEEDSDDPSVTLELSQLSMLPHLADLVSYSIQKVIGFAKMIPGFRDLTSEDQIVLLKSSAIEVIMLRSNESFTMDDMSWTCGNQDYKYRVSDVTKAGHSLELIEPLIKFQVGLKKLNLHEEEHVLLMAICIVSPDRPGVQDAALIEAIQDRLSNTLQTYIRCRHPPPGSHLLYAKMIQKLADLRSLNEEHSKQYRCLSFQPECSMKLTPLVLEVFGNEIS
Chain of E-selectin (Homo sapiens) (P16581 whole entry, looked up): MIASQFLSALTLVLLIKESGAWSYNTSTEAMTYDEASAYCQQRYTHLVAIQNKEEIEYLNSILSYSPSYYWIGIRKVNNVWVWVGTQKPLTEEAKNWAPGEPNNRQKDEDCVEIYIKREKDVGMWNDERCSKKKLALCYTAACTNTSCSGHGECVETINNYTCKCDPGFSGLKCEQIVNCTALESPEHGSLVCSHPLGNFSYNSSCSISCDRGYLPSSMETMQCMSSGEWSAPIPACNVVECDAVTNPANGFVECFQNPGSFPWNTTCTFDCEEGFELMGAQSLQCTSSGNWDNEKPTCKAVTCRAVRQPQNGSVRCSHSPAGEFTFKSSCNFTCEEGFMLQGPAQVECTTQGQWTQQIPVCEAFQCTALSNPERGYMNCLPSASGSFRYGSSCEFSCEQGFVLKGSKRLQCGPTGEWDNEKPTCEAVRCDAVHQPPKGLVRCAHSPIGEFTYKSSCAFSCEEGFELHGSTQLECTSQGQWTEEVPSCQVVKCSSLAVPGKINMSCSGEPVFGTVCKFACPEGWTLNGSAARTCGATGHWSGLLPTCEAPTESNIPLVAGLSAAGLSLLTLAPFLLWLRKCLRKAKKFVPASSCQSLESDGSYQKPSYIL
Chain of human Retinoid X Receptor beta (RXRb), RXRB (gene 6257) (P28702 whole entry, looked up): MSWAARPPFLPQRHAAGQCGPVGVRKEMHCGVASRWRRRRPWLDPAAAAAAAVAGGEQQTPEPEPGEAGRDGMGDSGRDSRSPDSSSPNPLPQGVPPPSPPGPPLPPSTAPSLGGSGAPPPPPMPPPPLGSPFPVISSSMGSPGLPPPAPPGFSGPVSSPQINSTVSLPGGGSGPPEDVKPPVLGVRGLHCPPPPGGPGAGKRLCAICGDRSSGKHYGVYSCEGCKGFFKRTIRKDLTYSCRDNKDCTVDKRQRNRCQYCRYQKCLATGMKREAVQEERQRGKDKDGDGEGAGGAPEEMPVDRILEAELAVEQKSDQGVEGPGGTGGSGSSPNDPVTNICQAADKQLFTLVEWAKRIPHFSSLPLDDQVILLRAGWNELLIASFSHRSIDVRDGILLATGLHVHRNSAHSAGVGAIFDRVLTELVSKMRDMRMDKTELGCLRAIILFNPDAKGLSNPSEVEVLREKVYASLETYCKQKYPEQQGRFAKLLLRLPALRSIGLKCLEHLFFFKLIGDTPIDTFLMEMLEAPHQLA

For the compound `Cc1ncc([N+](=O)[O-])n1C`, the AC50 (usually the midpoint of the concentration-response curve, whichever way the signal moves) in test [1] was 100 µM (active). In [2], the result was inactive.
`O=C1C(c2[nH]c3ccc(S(=O)(=O)O)cc3c2O)=Nc2ccc(S(=O)(=O)O)cc21`: the compound was classed as inactive in test [3] and in test [2].
For the compound `COC(C(=O)O)c1ccccc1` (configuration not stated), the AC50 in test [3] is 62.9 µM (active). Further, the compound was classed as inactive in test [2].
For `c1ccc(CCCc2ccccn2)cc1`, the outcome in test [3] and in test [2] was inactive.
For the compound `O=C(O)COCCN1CCN(C(c2ccccc2)c2ccc(Cl)cc2)CC1` (configuration not stated), the result in test [3] and in [2] was inactive.
`CC1(C)OC[C@@H]2O[C@@]3(C(=O)O)OC(C)(C)O[C@H]3[C@@H]2O1`: the outcome in test [2] was inactive.
The same measure, in the same setting: next, `COCCOCCOCCOCCOCCO`: “inactive”.
With `O=c1cc(-c2ccccc2)oc2cc(O)cc(O)c12`, the compound was called inactive in test [3] and in test [2].
Take `CC(C)C[C@H]1C(=O)N2CCC[C@H]2[C@]2(O)O[C@](NC(=O)[C@@H]3C=C4c5cccc6[nH]c(Br)c(c56)C[C@H]4N(C)C3)(C(C)C)C(=O)N12`: the result in test [2] was inactive.
Consider `COc1ccc(O)cc1`, for which the compound was called inactive in test [3] and in test [2].
With `COc1ccc(Cl)cc1C`, the compound was called inactive in test [3] and in [2].
As to `CCCCCCCCC`, the call in test [3] and in test [2] was inactive.
On to `CC[Si](OC(C)=O)(OC(C)=O)OC(C)=O`, for which the outcome in [4], in test [5], in test [6], in test [7], in test [8] and in test [9] was inactive. Moreover, the call in test [2], in test [10], in test [11], in test [12], in test [13] and in test [14] was inactive. For the same compound, the outcome in test [15], in [16] and in test [17] was inactive.
`N#Cc1nc(Cl)c(Cl)c(Cl)c1Cl`: in test [2], the compound was called inactive.
As for `CC(C)C1CCC(O)CC1` (configuration not stated), the call in test [3] and in test [2] was inactive.
On to `O=[N+]([O-])c1cc(C(F)(F)F)ccc1Cl`, for which the outcome in test [4], in [5], in test [6], in test [7], in [8] and in test [9] was inactive. The outcome in test [10], in [11], in test [12], in test [13], in test [14] and in [15] was inactive. In addition, the result in test [16] and in test [17] was inactive.
For `CCCC(=O)C(C)=O`, in test [2], the compound was called inactive.
For `CC(C)CCCCCCCOC(=O)c1ccc(C(=O)OCCCCCCCC(C)C)c(C(=O)OCCCCCCCC(C)C)c1`, the compound was called inactive in test [2].
Consider `N#Cc1ccc(CC(=NNC(=O)Nc2ccc(OC(F)(F)F)cc2)c2cccc(C(F)(F)F)c2)cc1`, for which the result in test [4], in test [5], in test [6], in test [7], in [8] and in test [9] was inactive. The outcome in [18], in test [10], in test [11], in [12], in [13] and in [14] was inactive. The result in test [15], in test [16] and in test [17] was inactive.
For the compound `CCCCOCCOCCOCCOCCO`, the call in test [3] and in test [2] was inactive.

Values taken from PubChem BioAssay (EPA / NIEHS).
